The values below come from PubChem BioAssay (NCATS).

Assay [1] deals with Zika virus NS2B-NS3 protease (unlinked complex). The assay can be described thus: Primary screen GU Rhodamine qHTS for Zika virus inhibitors: Unlinked NS2B-NS3 protease assay (AID 1347159). Further: nearly all actives have a fitted effect of over 60% in size. The essentials: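 Percent inhibition derives from the 15-min fluorescence change (ex 480, em 540 nm), normalized to no-enzyme and no-inhibitor wells. Reactions contained 25 nM NS2B-NS3 complex and 1.5 microM substrate in 10 mM Tris-HCl pH 8.0.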

Assay [2] concerns Zika virus NS2B-NS3 protease (linked construct). Kind of assay: Primary screen NINDS Rhodamine qHTS for Zika virus inhibitors (AID 1347160). Further: nearly all actives have a fitted effect of over 55% in size. The essentials: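 In 10 mM Tris-HCl pH 8.0 containing 0.01% Tween 20, linked NS2B-NS3 protease (25 nM final) is exposed to test compounds for 15 min. Cleavage of 1.5 microM Rhodamine110 substrate is tracked by fluorescence over 15 min.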

Records with an inconclusive call do not appear. Unmarked numbers belong to inactive results. Calls of active or inactive are those of the source. The call rests on the fitted dose curve; in most records, active means well fitted inhibition curve with a large enough effect; inconclusive means small, poorly fitted or top-dose-only effect; inactive means no such curve, though single readings can be large or run the other way.
On the % scale 0 is the no-effect control and ±100 the full control effect; potency means the concentration at half of the fitted maximal effect.

Turning to `CC(C)Nc1cc(-c2c[nH]c(C(=O)N[C@H](CO)c3cccc(Cl)c3)c2)c(Cl)cn1`, in assay [1], the Potency was 44.7 µM (active). In addition, in assay [2], the Potency entry was “inactive”.

With `CC1NC(=O)C(Cc2c[nH]c3ccccc23)NC1=O` (stereo unspecified), the Potency entry in assay [1] and in assay [2] was “inactive” each time.

For `O=C(/C=C/c1ccc(O)cc1)OC[C@]12O[C@H]1[C@@H](O)[C@@H]1C=CO[C@@H](O[C@@H]3O[C@H](CO)[C@@H](O)[C@H](O)[C@H]3O)[C@@H]12`, the Potency entry in assay [1] and in assay [2] was “inactive” throughout.

Consider `C[C@@H]1C[C@H](O[C@@H]2O[C@H](CO[C@@H]3OC[C@](O)(CO)[C@H]3O)[C@@H](O)[C@H](O)[C@H]2O)CC(C)(C)[C@H]1/C=C/[C@@H](C)O`, for which the Potency entry in assay [1] and in assay [2] was “inactive” in each case.

Regarding `CC(NC(=O)CC(=O)O)c1nc2ccccc2c(=O)[nH]1` (stereo unspecified), the values for the Potency in assay [1] and in assay [2] were 44.7 µM (active) and 25.1 µM (active), respectively.

Consider `CC1(C(=O)O)CCCC2(C)C1CCC13CC(CCC21)C1(CO)OC31` (stereo unspecified), for which the Potency result in assay [1] and in assay [2] was “inactive” each time.

For the molecule `CC1(CO)CC[C@]2(C(=O)O[C@@H]3O[C@H](CO)[C@@H](O)[C@H](O)[C@H]3O)CC[C@]3(C)C(=CCC4[C@@]5(C)C[C@H](O)[C@H](O[C@@H]6OC[C@@H](O)[C@H](O)[C@H]6O)[C@@](C)(CO)C5CC[C@]43C)C2C1` (stereo partly specified), the Potency entry in assay [1] and in assay [2] was “inactive” throughout.

In the case of `COC(=O)[C@H](CC1C=NC=N1)NCC12CC3CC(CC(C3)C1)C2` (stereo partly specified), the Potency entry in assay [1] and in assay [2] was “inactive” throughout.

With `COc1ccc(C(OC2OC(CO)C(O)C(O)C2O)C(C)O)cc1` (stereo unspecified), the Potency entry in assay [1] and in assay [2] was “inactive” each time.

Turning to `O=C(O)[C@H]1CCCC[C@H]1C(=O)N1CCc2ccccc2[C@H]1CN1C(=O)c2ccccc2C1=O`, the Potency result in assay [1] and in assay [2] was “inactive” in each case.

For `CC(NCc1ccc(OCc2cccc(F)c2)cc1)C(N)=O` (stereo unspecified), the Potency entry in assay [1] and in assay [2] was “inactive” throughout.

On to `O=c1ccn([C@@H]2O[C@H](CO)[C@@H](O)[C@H]2O)c(=O)[nH]1`, for which the Potency entry in assay [1] and in assay [2] was “inactive” throughout.

For the molecule `C[C@@H]1O[C@@H](O[C@@H]2[C@@H](O)[C@@H](O)[C@H](O[C@@H]3[C@@H](O)[C@@H](O[C@]4(CO)O[C@H](CO)[C@@H](O)[C@@H]4OC(=O)/C=C/c4ccc(O)cc4)O[C@H](CO)[C@H]3OC(=O)/C=C/c3ccc(O)cc3)O[C@H]2C)[C@H](O)[C@H](O)[C@H]1O`, the Potency entry in assay [1] and in assay [2] was “inactive” throughout.

Take `CC(C)=CC/C=C(/C)[C@H]1CC[C@]2(C)[C@@H]1[C@H](O)CC1[C@@]3(C)CC[C@H](O)C(C)(C)[C@@H]3[C@@H](O[C@@H]3O[C@H](CO)[C@@H](O)[C@H](O)[C@H]3O[C@@H]3O[C@@H](C)[C@H](O)[C@@H](O)[C@H]3O)C[C@]12C` (stereo partly specified): the Potency entry in assay [1] and in assay [2] was “inactive” in each case.

Consider `c1nc(NC2CCCCCC2)c2cc(CNC[C@H]3CCCO3)sc2n1`, for which the Potency entry in assay [1] and in assay [2] was “inactive” throughout.

Regarding `C=CC(C)(C)O[C@@H]1O[C@H](CO[C@@H]2OC[C@](O)(CO)[C@H]2O)[C@@H](O)[C@H](O)[C@H]1O`, the Potency result in assay [1] and in assay [2] was “inactive” throughout.

For the molecule `COc1ccc(C2=CC(=O)OC2Cc2ccc(O)cc2)c(O)c1` (stereo unspecified), the Potency entry in assay [1] and in assay [2] was “inactive” throughout.

On to `O=C(COc1ccc(Cl)cc1)NC1CCC(NC(=O)COc2ccc(Cl)cc2)CC1` (stereo unspecified), for which the Potency entry in assay [1] and in assay [2] was “inactive” throughout.

As to `Nc1ccn([C@@H]2C(F)=C(CO)[C@@H](O)[C@H]2O)c(=O)n1`, the Potency entry in assay [1] and in assay [2] was “inactive” throughout.

On to `O=C(CCCCc1ccc2ccccc2c1)C(F)(F)F`, for which the Potency result in assay [1] and in assay [2] was “inactive” each time.

Take `CC(C)(O)c1ccc2c(c1)C(O)CC1C(C)(C(=O)O)CCCC21C` (stereo unspecified): the Potency entry in assay [1] and in assay [2] was “inactive” in each case.

With `O=C1NCc2nc3ccccc3c(=O)n2C1Cc1c[nH]c2ccccc12` (stereo unspecified), the Potency entry in assay [1] and in assay [2] was “inactive” in each case.

In the case of `O=C(C1CC1)N1CC[C@@H](Cc2n[nH]c(=O)n2-c2ccc(-c3ccc4occc4c3)cc2)C1`, the Potency entry in assay [1] and in assay [2] was “inactive” throughout.

On to `C=C1C(=O)OC2/C=C(\C)CC/C=C(\C(=O)O)CC/C=C(\C)CCC12` (stereo unspecified), for which the Potency result in assay [1] and in assay [2] was “inactive” each time.

As for `CNC(=O)[C@H]1O[C@@H](n2cnc3c(NCc4ccc(N)c(I)c4)ncnc32)[C@H](O)[C@@H]1O`, the activity change, negative = inhibition in assay [1] was 10.8% [at 19.1 µM]. Moreover, in assay [2], the outcome is “inactive [at 10.7 µM]”.

Turning to `OCC1=CC[C@@H]2C=CO[C@@H](O[C@@H]3O[C@H](CO)[C@@H](O)[C@H](O)[C@H]3O)[C@H]12`, the Potency result in assay [1] and in assay [2] was “inactive” each time.

In the case of `COCCCNCC1COc2ccccc2O1` (stereo unspecified), the Potency result in assay [1] and in assay [2] was “inactive” in each case.

For `CC[C@H]1OC(=O)[C@H](C)[C@@H](O[C@H]2C[C@@](C)(OC)[C@@H](O)[C@H](C)O2)[C@H](C)[C@@H](O[C@@H]2O[C@H](C)C[C@H](N(C)C)[C@H]2O)[C@@](C)(O)C[C@@H](C)[C@@H]2N[C@@H](COCCOC)OC([C@H]2C)[C@]1(C)O`, the Potency entry in assay [1] and in assay [2] was “inactive” in each case.
